# Data as given in the supplement of paper PMC4466140.
# B1: unnamed (peptide)
# chain: RMVRRRPLRVQFSAR
# Biological target: ScBbc1
# Experiment: SPOT peptide array binding signal intensity (averaged, normalized) (arbitrary units (background-subtracted, floor 0; scale differs between SH3 domains)); higher = stronger binding of the SH3 domain to the peptide
# Method in brief: (§1)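 GST-SH3 fusions from four yeast species, purified on glutathione Sepharose, were incubated at 10 μg/ml overnight at 4°C on membranes of synthetic 15-mer peptides in which cysteines were replaced with serines. Binding signal is the normalized, background-subtracted spot intensity averaged over replicates, in domain-specific arbitrary units.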
row,Binder,SPOT peptide array binding signal intensity
1,B1,90.2

# Biological target: ScBem1-D1
# Experiment: as above
# Method in brief: as §1
row,Binder,SPOT peptide array binding signal intensity
1,B1,142

# Biological target: ScBzz1-D1
# Experiment: as above
# Method in brief: as §1
row,Binder,SPOT peptide array binding signal intensity
1,B1,39.5

# Biological target: ScBzz1-D2
# Experiment: as above
# Method in brief: as §1
row,Binder,SPOT peptide array binding signal intensity
1,B1,238

# Biological target: ScCyk3
# Experiment: as above
# Method in brief: as §1
row,Binder,SPOT peptide array binding signal intensity
1,B1,81.5

# Biological target: ScFus1
# Experiment: as above
# Method in brief: as §1
row,Binder,SPOT peptide array binding signal intensity
1,B1,1530

# Biological target: ScHof1
# Experiment: as above
# Method in brief: as §1
row,Binder,SPOT peptide array binding signal intensity
1,B1,12

# Biological target: ScHse1
# Experiment: as above
# Method in brief: as §1
row,Binder,SPOT peptide array binding signal intensity
1,B1,2920

# Biological target: ScLsb1
# Experiment: as above
# Method in brief: as §1
row,Binder,SPOT peptide array binding signal intensity
1,B1,23.2

# Biological target: ScLsb2
# Experiment: as above
# Method in brief: as §1
row,Binder,SPOT peptide array binding signal intensity
1,B1,14

# Biological target: ScLsb3
# Experiment: as above
# Method in brief: as §1
row,Binder,SPOT peptide array binding signal intensity
1,B1,1400

# Biological target: ScLsb4
# Experiment: as above
# Method in brief: as §1
row,Binder,SPOT peptide array binding signal intensity
1,B1,364

# Biological target: ScMyo3
# Experiment: as above
# Method in brief: as §1
row,Binder,SPOT peptide array binding signal intensity
1,B1,16

# Biological target: ScMyo5
# Experiment: as above
# Method in brief: as §1
row,Binder,SPOT peptide array binding signal intensity
1,B1,2

# Biological target: ScNbp2
# Experiment: as above
# Method in brief: as §1
row,Binder,SPOT peptide array binding signal intensity
1,B1,1660

# Biological target: ScPex13
# Experiment: as above
# Method in brief: as §1
row,Binder,SPOT peptide array binding signal intensity
1,B1,40

# Biological target: ScRvs167
# Experiment: as above
# Method in brief: as §1
row,Binder,SPOT peptide array binding signal intensity
1,B1,164

# Biological target: ScSho1
# Experiment: as above
# Method in brief: as §1
row,Binder,SPOT peptide array binding signal intensity
1,B1,1900

# Biological target: ScSla1-D1-D2
# Experiment: as above
# Method in brief: as §1
row,Binder,SPOT peptide array binding signal intensity
1,B1,1030

# Biological target: ScSla1-D3
# Experiment: as above
# Method in brief: as §1
row,Binder,SPOT peptide array binding signal intensity
1,B1,217

# Biological target: SpAbp1-D1
# Experiment: as above
# Method in brief: as §1
row,Binder,SPOT peptide array binding signal intensity
1,B1,558

# Biological target: SpBbc1
# Experiment: as above
# Method in brief: as §1
row,Binder,SPOT peptide array binding signal intensity
1,B1,38.8

# Biological target: SpBzz1-D1
# Experiment: as above
# Method in brief: as §1
row,Binder,SPOT peptide array binding signal intensity
1,B1,224

# Biological target: SpBzz1-D2
# Experiment: as above
# Method in brief: as §1
row,Binder,SPOT peptide array binding signal intensity
1,B1,30.5

# Biological target: SpCyk3
# Experiment: as above
# Method in brief: as §1
row,Binder,SPOT peptide array binding signal intensity
1,B1,7

# Biological target: SpHof1
# Experiment: as above
# Method in brief: as §1
row,Binder,SPOT peptide array binding signal intensity
1,B1,556

# Biological target: SpHof1-2
# Experiment: as above
# Method in brief: as §1
row,Binder,SPOT peptide array binding signal intensity
1,B1,29.5

# Biological target: SpHof1-3
# Experiment: as above
# Method in brief: as §1
row,Binder,SPOT peptide array binding signal intensity
1,B1,862

# Biological target: SpHse1
# Experiment: as above
# Method in brief: as §1
row,Binder,SPOT peptide array binding signal intensity
1,B1,874

# Biological target: SpLsb1
# Experiment: as above
# Method in brief: as §1
row,Binder,SPOT peptide array binding signal intensity
1,B1,21

# Biological target: SpLsb4
# Experiment: as above
# Method in brief: as §1
row,Binder,SPOT peptide array binding signal intensity
1,B1,1330

# Biological target: SpMyo1
# Experiment: as above
# Method in brief: as §1
row,Binder,SPOT peptide array binding signal intensity
1,B1,46.2

# Biological target: SpNbp2
# Experiment: as above
# Method in brief: as §1
row,Binder,SPOT peptide array binding signal intensity
1,B1,1850

# Biological target: SpPex13
# Experiment: as above
# Method in brief: as §1
row,Binder,SPOT peptide array binding signal intensity
1,B1,320

# Biological target: SpRvs167
# Experiment: as above
# Method in brief: as §1
row,Binder,SPOT peptide array binding signal intensity
1,B1,66.2

# Biological target: SpSla1-D1-D2
# Experiment: as above
# Method in brief: as §1
row,Binder,SPOT peptide array binding signal intensity
1,B1,15

# Biological target: SpSla1-D3
# Experiment: as above
# Method in brief: as §1
row,Binder,SPOT peptide array binding signal intensity
1,B1,81
